Screening results as filed in PubChem.
An excerpt weighted towards active compounds, which were near 2.4% of everything screened.
Pol iota inh = inhibitors of human DNA polymerase iota | Q9UNA4 | Pol iota fluorescent replication assay, 10 min | Potency, µM (series often up to 115 µM), inactives show top-dose activity, negative = inhibition, usual class: inhibitors | hit rate 1% among 390,000
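Fluorescent replication assay read twice, at 0 min and 10 min after adding 50 nM (final) substrate. Enzyme (10 nM) and compounds were first incubated 15 min at room temperature; enzyme-free buffer wells were negative controls.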
Pol beta inh = blocks human DNA polymerase beta activity; hit rate 1.3% among 340,000; Potency, µM (doses to about 114 µM), inactives show at the top dose activity change, negative = inhibition, usual class: inhibitors; P06746; Pol beta primer extension/strand displacement, fluorescence kinetic; also: % is scaled to controls: 0 for no effect and ±100 for the full control effect
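Human Pol beta at 10 nM; strand-displacement substrate 50 nM final. Compound exposure 15 min at room temperature before start, reaction 10 min at room temperature.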
POLK inh = inhibitors of human DNA polymerase kappa; hit rate 0.53% among 400,000; Potency, µM (doses to about 107 µM), for the others: top-dose activity, negative = inhibition, usual class: inhibitors; purified Pol kappa, fluorescent DNA synthesis assay, 10 min; AID 588579; Q9UBT6; also: % is scaled to controls: 0 for no effect and ±100 for the full control effect
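Pol kappa 10 nM + cpd, 15 min RT; start w/ substrate 50 nM final; fluorescence kinetic read, 0 and 10 min. Neg ctrl: buffer, no enzyme.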
Pol eta inh = blocks human DNA polymerase eta activity | hit rate 1.2% among 390,000 | Q9Y253 | Potency, µM (doses to about 114 µM), inactives show top-dose activity change, negative = inhibition, usual class: inhibitors | recombinant Pol eta, fluorescent DNA replication assay; also: % is scaled to controls: 0 for no effect and ±100 for the full control effect
Target sequence (Q9Y253 whole entry, looked up): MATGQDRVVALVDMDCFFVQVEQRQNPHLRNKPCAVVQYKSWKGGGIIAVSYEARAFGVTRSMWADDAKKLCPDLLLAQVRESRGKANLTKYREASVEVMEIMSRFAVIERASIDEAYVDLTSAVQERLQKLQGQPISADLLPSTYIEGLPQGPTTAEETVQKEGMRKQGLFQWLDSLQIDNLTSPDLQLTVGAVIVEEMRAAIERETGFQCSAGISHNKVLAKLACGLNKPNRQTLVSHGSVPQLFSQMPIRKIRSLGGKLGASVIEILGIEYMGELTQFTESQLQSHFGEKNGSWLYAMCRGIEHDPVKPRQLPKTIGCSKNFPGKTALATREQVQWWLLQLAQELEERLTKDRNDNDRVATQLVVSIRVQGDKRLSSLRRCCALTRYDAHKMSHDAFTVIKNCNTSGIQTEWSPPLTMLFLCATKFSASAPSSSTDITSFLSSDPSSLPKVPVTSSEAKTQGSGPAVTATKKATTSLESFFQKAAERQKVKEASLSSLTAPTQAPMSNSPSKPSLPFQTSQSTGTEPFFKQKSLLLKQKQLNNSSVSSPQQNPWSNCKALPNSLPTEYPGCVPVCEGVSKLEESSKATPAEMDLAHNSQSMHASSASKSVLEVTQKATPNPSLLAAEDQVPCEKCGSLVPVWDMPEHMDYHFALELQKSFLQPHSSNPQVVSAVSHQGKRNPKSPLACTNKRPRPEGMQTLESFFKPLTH
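Fluorescent replication assay: 50 nM final substrate added after a 15 min room-temperature compound preincubation with 10 nM enzyme. Signal taken at 0 min and again at 10 min.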
TDP1 inh = TDP1 (human) enzyme inhibition; Potency, µM (titrated, usually from 130 µM), without a hit: at the top dose activity change, negative = inhibition, hits mostly inhibitors; recombinant TDP1, AlphaScreen DNA substrate cleavage; Q9NUW8; hit rate 0.28% among 350,000; also: % is scaled to controls: 0 for no effect and ±100 for the full control effect; nearly all actives have a fitted effect of over 40% in size
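Signal: AlphaScreen proximity between streptavidin donor and anti-FITC acceptor beads on intact substrate. Reaction: Tdp1 1 nM, substrate 15 nM final, 5 min RT after 15 min compound preincubation.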
PGK validate = validation of Trypanosoma brucei phosphoglycerate kinase inhibitors; shares compounds with POLK inh; TbPGK coupled GAPDH assay, Kinase-Glo luminescence; Potency, µM (top dose mostly 57.5 µM), for the others: at the top dose activity change, negative = inhibition, actives largely listed as inhibitors; hit rate 79% among 500; also: % is scaled to controls: 0 for no effect and ±100 for the full control effect; nearly all actives have a fitted effect of over 65% in size
POLI cherry-pick = Inhibitors of human DNA polymerase iota, confirmation; shares compounds with POLK inh; hit rate 77% among 1,500; Pol iota primer extension, TAMRA/BHQ fluorescence; Potency, µM, hits mostly inhibitors
Active calls of the source: *; ? = inconclusive; . = not tested or not shown; ! = repeats disagree; [ ] = another dose, or the depositor's remark. Calls follow the shape of the dose curve; as a rule, active = well fitted curve in the direction sought with a large enough effect; inconclusive = small, poorly fitted or top-dose-only effect, or another doubt; inactive = no such curve, though single readings can be large; an effect the other way counts as inactive or inconclusive. Potency is read from the fitted curve at half-maximal effect.

SMILES	Pol iota inh	Pol beta inh	POLK inh	Pol eta inh	TDP1 inh	PGK validate	others
O=C(Cn1cc(SCc2ccc(C(F)(F)F)cc2)c2ccccc21)N1CCCCC1	13%	-1%	-33%	-22%	5%	.
CSc1ccc(/C=C/c2nc3ccccc3n2S(=O)(=O)c2ccc(F)c(C)c2)cc1	2%	13%	-7%[60.1 µM]	-20%	8%	10µM*
COc1ccc(OC)c(-c2c3cc(O)c(=O)cc-3oc3cc(O)c(O)cc23)c1	?	45µM*	?	.	9%	0.37µM*
CC12CCC(C[N+](C)(CCC[N+](C)(C)C)C1)C2(C)C (stereo not drawn)	.	.	5%[19.4 µM]	.	.	.
O=C(Cc1ccccc1)N/N=C/c1ccc(OC(=O)/C=C\c2ccco2)cc1	?	-27%	?	-16%	-4%	.
O=S(=O)(c1cccc(O)c1)N1CCN(S(=O)(=O)c2c(F)cccc2F)CC1	.	.	.	.	1%	.
Cc1nn(CCCC(=O)NCc2ccccc2Br)c(=O)c2c1sc1ccccc12	30%	15%	5%	-4%	-9%	.
COc1ccc(-n2nnc3c(=O)n(CC(=O)Nc4ccc5c(c4)OCCO5)cnc32)cc1OC	18%	?	-1%	25µM*	.	.	POLI cherry-pick=67*
CCOC(=O)c1ccccc1NS(=O)(=O)c1ccc(N2CCCCS2(=O)=O)cc1	?	-12%	-2%[60.1 µM]	-23%	4%	.
O=C(N/N=C/c1cccnc1)c1cc(O)c(O)c(O)c1	?	?	?	-18%	.	.	POLI cherry-pick=24*
O=C(NNC(=O)c1cc2ccccc2cc1O)Nc1ccccc1F	-24%	?	-7%	-5%	4%	.
O=C(CC(C(=O)O)n1ccnc1)c1ccc(Cl)cc1 (stereo not drawn)	?	.	5%	.	.	.
Cc1ccc(C(=O)Nc2cccc(-c3cnc4ccccc4n3)c2)cc1	26%	36%	0%[60.1 µM]	-11%	2%	.
CC(C)(C)n1ncc2c(=O)n(Cc3ccccc3C(F)(F)F)cnc21	29%	.	8%	.	.	.
Cc1csc2c(=O)sc(NC(=O)c3cccs3)nc12	?	?	6%	?	-4%	26µM*
Cc1ccc(NC(=O)CN2C(=O)S/C(=C\c3cccn3-c3cccc(C(=O)O)c3)C2=O)c(C)c1	?	10µM*	?	3.5µM*	50µM*	9.2µM*
CCc1ccc(CN(C(=O)Nc2cccc(Cl)c2)c2ccccn2)cc1	18%	-17%	-21%	-12%	-13%	.
CCN(CC)CCCNc1ccc2ncn3c4ccc(O)cc4c(=O)c1c23	?	.	79µM*	?	.	.	POLI cherry-pick=42*
O=C(CN1C(=O)/C(=C2\SC(=S)N(CCS(=O)(=O)O)C2=O)c2ccccc21)Nc1cccc(Br)c1	?	?	?	?	.	15µM*
O=C1NC(=Nc2ccc(Cl)cc2)/C(=C/c2ccco2)S1	28µM*	8.9µM*	?	56µM*	.	.	POLI cherry-pick=?
Oc1ccc(/C=N/NC(=S)Nc2cccnc2)c(O)c1	7%	11%	-6%	-13%	5%	.
Oc1ccc(CCNc2c3ccccc3nc3ccccc23)cc1O	40µM*	7.1µM*	?	?	.	.	POLI cherry-pick=75*
CC(=O)N1CCOc2ccc(S(=O)(=O)NCCc3ccc(S(N)(=O)=O)cc3)cc21	-1%	-13%	-17%	0%	-5%	.
N#CC1=C2SCN(C3CCCCC3)CN2C(=O)CC1c1ccc(Cl)cc1 (stereo not drawn)	?	?	-31%	?	-2%	.
CCc1nn2c(=O)cc(COc3cccc(NC(=O)c4ccco4)c3)nc2s1	50µM*	?	?	?	50µM*	.	POLI cherry-pick=?
SMILES	Pol iota inh	Pol beta inh	POLK inh	Pol eta inh	TDP1 inh	PGK validate	others
O=C(CCS(=O)(=O)c1ccc(Br)cc1)NCc1ccco1	26%	?	-2%	?	.	16µM*
CS(=O)(=O)NCCSCc1ccco1	?	40µM*	?	71µM*	.	21µM*
C=C(C)C(=O)OCCCCCCOc1ccc(C(=O)O)cc1	14µM*	71µM*	25µM*	35µM*	25µM*	9.2µM*
NC(=S)N/N=C/c1cccc(O)c1O	79µM*	-2%	?	-8%	0%	.	POLI cherry-pick=67*
CCS(=O)(=O)N1Cc2ccccc2CC1C(=O)Nc1ccc(NC(C)=O)cc1 (stereo not drawn)	16%	-8%	-6%	?	2%	.
O=C(Cc1cccs1)Nc1ccc(Cl)c(S(=O)(=O)N2CCOCC2)c1	-20%	.	-4%	4%	.	.
O=C(O)CCCN1C(=O)/C(=C/c2ccncc2)SC1=S	?	-3%	-14%	-4%	4%	.
NC(=O)N/N=C/c1ccc(N2CCOCC2)s1	-6%	5%	-7%	-13%	3%	.
COc1cc(SC)ccc1C(=O)Nc1nc2ccccc2[nH]1	-1%	-8%	-3%	-18%	6%	3.3µM*
O=C(CSCc1c(F)cccc1Cl)NCc1ccco1	-13%	7%	-5%	-11%	5%	.
COc1cc(SC)ccc1C(=O)NNC(=O)c1cc(C)oc1C	91%	.	-7%	-17%	0%	13µM*
Oc1ccc(C2CNCCc3c2cc(O)c(O)c3Cl)cc1 (stereo not drawn)	14µM*!	?	-1%[60.1 µM]	?	-4%[56.1 µM]	.	POLI cherry-pick=?
Cc1nn(C)c2c1c(C(F)(F)F)cc(=O)n2C(C)C(=O)Nc1ccccc1F (stereo not drawn)	-3%	15%	6%	-13%	3%	.
Cc1ccc(OCC(=O)N(C)CC(=O)NCc2ccco2)c(Br)c1	?	.	79µM*	14µM*	32µM*	21µM*
Fc1cccc(Cl)c1C1Nc2cccc3cccc(c23)N1	-54%	14%	-20%	-8%	9%	.
Cc1cc(N2CCCCC2)nc2ccccc12	71%	10%	-6%	-6%	-4%	.
CCOC(=O)C(=O)Cc1cccnn1	?	.	?	2.8µM*	.	13µM*
Cc1ccc(-n2ncc3c(NC4CCCC4)ncnc32)cc1	-1%	23%	-13%[60.1 µM]	-8%	3%	.
N#Cc1c(-c2ccccc2)c(C#N)c2nc3ccccc3n2c1N	16µM*	-8%	-35%	-6%	-14%	.	POLI cherry-pick=?
CC(=O)c1ccc(N2C(=O)N(Cc3cccc(C(F)(F)F)c3)c3ccccc3S2(=O)=O)cc1	18%	-1%	-10%[60.1 µM]	?	0%	.
